“And” between values parts separate entries of the source, which are not always exact repeats. Equal values may be shown once. The campaign covered roughly 5,500 compounds. About 2,000 (36%) were called active. Not shown: some 18% with an inconclusive outcome. No stated cut-off is given here; in the data, active means normalized growth mostly below about 0.91 (no sharp cut-off); inconclusive means no clear call, values can overlap the other calls; inactive means mostly above about 0.92. The list shows a part of the results.
Experiment: chemical genetic growth profiling, strain panel (AID 1159580);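 further: tested at 20 µM; growth read once vehicle control cultures reached saturation at 30 °C; 1 = growth at the plate median or of vehicle wells; lower values mean less growth of the strain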
Details: S. cerevisiae deletion strains, growth OD

Measured: normalized growth

CCn1cc(C(=O)O)c(=O)c2cnc(N3CCCC3)nc21
inactive: locus YAL026C, strain drs2, active compounds read low 0.956 | locus YAL030W, strain snc1, active compounds read low 0.997 | locus YBL061C, strain skt5, active compounds read low 1.01 | locus YBR009C, strain hhf1, active compounds read low 1.04 | locus YBR021W, strain FUR4, active compounds read low 1.03 | locus YBR023C, strain chs3, active compounds read low 1 | locus YBR171W, strain sec66, active compounds read low 1 | locus YBR229C, strain ROT2, active compounds read low 1.01 | locus YBR231C, strain swc5, active compounds read low 1.03 | locus YBR279W, strain paf1, active compounds read low 0.989 | locus YCL011C, strain gbp2, active compounds read low 1 | locus YCL016C, strain dcc1, active compounds read low 1 | locus YCL029C, strain bik1, active compounds read low 0.997 | locus YCL061C, strain MRC1, active compounds read low 1 | locus YCL069W, strain vba3, active compounds read low 0.997 | locus YCR088W, strain abp1, active compounds read low 1.01 | locus YDL005C, strain med2, active compounds read low 1 | locus YDL035C, strain GPR1, active compounds read low 1.02 | locus YDL040C, strain nat1, active compounds read low 0.991 | locus YDL074C, strain BRE1, active compounds read low 1.04 | locus YDL101C, strain DUN1, active compounds read low 1.02 | locus YDL134C, strain PPH21, active compounds read low 1.03 | locus YDL185W, strain tfp1, active compounds read low 1.01 | locus YDL192W, strain arf1, active compounds read low 0.993 | locus YDR001C, strain nth1, active compounds read low 1.01 | locus YDR069C, strain doa4, active compounds read low 1 | locus YDR101C, strain arx1, active compounds read low 0.999 | locus YDR137W, strain rgp1, active compounds read low 0.95 | locus YDR159W, strain sac3, active compounds read low 1.01 | locus YDR162C, strain NBP2, active compounds read low 1.01 | locus YDR195W, strain ref2 1.04 | locus YDR297W, strain sur2, active compounds read low 1.01 | locus YDR318W, strain mcm21, active compounds read low 1 | locus YDR334W, strain swr1, active compounds read low 1.01 | locus YDR335W, strain msn5, active compounds read low 1 | locus YDR388W, active compounds read low 1.01 | locus YDR392W, strain spt3, active compounds read low 1.03 | locus YDR502C, strain sam2, active compounds read low 1.01 | locus YEL003W, strain gim4, active compounds read low 1.01 | locus YEL037C, strain rad23, active compounds read low 0.999 | locus YEL061C, strain CIN8 (second series), active compounds read low 1 | locus YEL061C, strain CIN8, active compounds read low 0.999 | locus YER015W, strain faa2, active compounds read low 1 | locus YER016W, strain bim1, active compounds read low 1.01 | locus YER110C, active compounds read low 1 | locus YER111C, strain swi4, active compounds read low 1.02 | locus YER155C, strain BEM2 (second series), active compounds read low 0.998 | locus YER155C, strain BEM2, active compounds read low 1.01 | locus YER167W, strain BCK2, active compounds read low 1.01 | locus YFR010W, strain ubp6, active compounds read low 0.997 | locus YGL078C, strain dbp3, active compounds read low 1 | locus YGL086W, strain mad1, active compounds read low 1 | locus YGL167C, strain pmr1, active compounds read low 1.01 | locus YGL173C, strain kem1, active compounds read low 1 | locus YGL227W, strain vid30, active compounds read low 1.01 | locus YGL240W, strain doc1, active compounds read low 1.05 | locus YGL248W, strain PDE1, active compounds read low 1 | locus YGL253W, strain hxk2, active compounds read low 1.04 | locus YGR078C, strain PAC10, active compounds read low 1.01 | locus YGR135W, strain pre9, active compounds read low 1.01 | locus YGR252W, strain gcn5, active compounds read low 1.12 | locus YHR013C, strain ard1, active compounds read low 0.998 | locus YHR027C, strain rpn1, active compounds read low 1 | locus YHR030C, strain SLT2, active compounds read low 1 and 0.991 | locus YHR079C, strain IRE1 (second series), active compounds read low 1 | locus YHR079C, strain IRE1, active compounds read low 0.998 | locus YHR094C, strain hxt1, active compounds read low 0.999 | locus YHR129C, strain ARP1, active compounds read low 1.02 | locus YHR142W, strain chs7, active compounds read low 0.962 | locus YHR200W, strain rpn10, active compounds read low 0.998 | locus YIL066C, strain RNR3, active compounds read low 1.01 | locus YIL073C, strain SPO22, active compounds read low 1.1 | locus YIL125W, strain kgd1, active compounds read low 1.01 | locus YIR030C, strain dcg1, active compounds read low 0.987 | locus YJL092W, strain hpr5, active compounds read low 1.01 | locus YJL095W, strain BCK1 (second series), active compounds read low 1 | locus YJL095W, strain BCK1, active compounds read low 1 | locus YJL115W, strain asf1, active compounds read low 0.94 | locus YJL129C, strain trk1, active compounds read low 1.11 | locus YJL134W, strain LCB3, active compounds read low 1 | locus YJL154C, strain vps35, active compounds read low 0.991 | locus YJL164C, strain tpk1, active compounds read low 0.99 | locus YJL166W, strain qcr8, active compounds read low 0.996 | locus YJL168C, strain set2, active compounds read low 1 | locus YJL187C, strain SWE1 (second series), active compounds read low 0.997 | locus YJL187C, strain SWE1, active compounds read low 1 | locus YJR043C, strain POL32, active compounds read low 1.03 | locus YJR066W, strain TOR1, active compounds read low 0.982 | locus YJR075W, strain HOC1, active compounds read low 1.02
active: locus YAL021C, strain ccr4, active compounds read low 0.898
